# Experimental data published in PubChem BioAssay (NCI).
# About 83,000 compounds went through this panel and 20% of them were active in at least one assay; those are over-represented in the sample as a whole.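 Cell lines were cultured in 96-well plates, exposed to a single compound concentration, and assessed for percent growth 48 hours later.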 A number with no mark means an inactive call. Active and inactive are the calls of the source. The calls were made as follows: active = growth percent below 10; inactive = the rest.
# System: SW-620 colon
# Experiment: NCI-60 one-dose screen, 48 h (100 = growth as untreated, 0 = no growth, -100 = all killed)
# Conditions: 10 µM unless noted
row,Compound,growth
1,O=CC1(C2(C=O)c3ccccc3-c3ccccc32)c2ccccc2-c2ccccc21,-29.2% (active)
2,N#Cc1c(-c2cccs2)cc(-c2cccnc2)[nH]c1=O,101%
3,CCOC(=O)c1cnc2ccccc2c1Cl,90.9%
4,Cn1cccc1C(=O)C1C(c2cccc([N+](=O)[O-])c2)C2C3CCCCC3CN2C12C(=O)Nc1ccc(Cl)cc12 (stereo not given),54.7%
5,Cc1ccccc1/C=C1\CN(C(=O)OC(C)(C)C)C/C(=C\c2ccccc2C)C1=O,5.37% (active)
6,Cc1ccc(-c2cc(-c3ccc(Cl)cc3)nc(NC(=O)c3cccnc3)n2)cc1,102%
7,O=c1c2cc(-c3ccccc3)sc2nc2sc(-c3ccccc3)nn12,103%
8,COc1ccc2nc(NC(=O)CSc3nnc4n3S(=O)(=O)c3ccccc3N4C)sc2c1,107%
9,Cc1ccc(/C=C2\CN(C(=O)OC(C)(C)C)C/C(=C\c3ccc(C)cc3)C2=O)cc1,5.21% (active)
10,O=C(Nn1c2c(sc1=Nc1ccccc1)C(=O)c1ccccc1C2=O)c1cc2ccc1CCc1ccc(cc1)CC2,75.9%
11,O=C1Nc2ccc(I)cc2C1=O,65.2%
12,Fc1ccc2[nH]cc(-c3nonc3-c3c[nH]c4ccc(Br)cc34)c2c1,28.5%
13,O=C(/C=C/c1ccc(Cl)cc1)c1cccc(Nc2nc(Nc3ccccc3)nc(Nc3ccccc3)n2)c1,98.8%
14,O=[N+]([O-])c1ccc(S(=O)(=O)N2CCN(C3=NS(=O)(=O)c4ccccc4N3c3ccccc3)CC2)cc1,103%
15,Oc1ccc(CCn2c(O)c(/C=C3\CN=c4ccccc4=N3)sc2=S)cc1,67.4%
16,CCOC(=O)/C=C1\S/C(=N\Nc2cc(=O)[nH]c3ccc(Cl)cc23)N(c2ccccc2)C1=O,77.3%
17,CCOC(=O)c1cn2ncnc(Oc3ccc(NC(=O)NC4CCCCC4)c(Cl)c3)c2c1C,81.6%
18,Fc1cc2c(cc1Cl)N(c1ncnc3ccc(-c4cnc5[nH]ncc5c4)cc13)CC2,80.2%
19,CC1=C(Nc2ccc(N3CCN(C)CC3)cc2)C(=O)c2cncnc2C1=O,75.8%
20,COc1ccc(C(=O)Nc2ncc(Cc3ccc(F)cc3)s2)cc1,31%

row,Compound,growth
1,Cc1ccc(CNc2ccc(Cl)cc2NCc2ccc(C)c(O)c2)cc1O,25.9%
2,COc1cc(NC(C)CCCNC(C)C)c2ncccc2c1OC (stereo not given),92.6%
3,Cc1ccc(NC(=S)NNC(=S)NNc2ccccc2)cc1C,106%
4,COc1ccc(/C=N/C2=C(C#N)C(c3cccc(Cl)c3)c3c(ccc4ccccc34)O2)cc1 (stereo not given),23.7%
5,C#CCOc1ccc2ncnc(Nc3cccc(NC(=O)C=C)c3)c2c1,90.3%
6,Cc1nc2c(=O)[nH]c(SCC(=O)Nc3cccc(F)c3)nc2[nH]c1=O,101%
7,CC1(C)c2[nH]c3ccccc3c2C[C@]2(C)[C@H]3CC=C4[C@@H]5C[C@@](C)(C(N)=O)CC[C@]5(C)CC[C@@]4(C)[C@]3(C)CC[C@@H]12,61.2%
8,CCOC(=O)c1cc(-c2ccc([N+](=O)[O-])cc2)n(-c2ccc(C(=O)O)c(O)c2)c1C,93.2%
9,Nc1c(C(=O)Nc2ccncc2)sc2nc3c(cc12)CCCCCC3,103%
10,COc1cccc(NC(=O)Cn2cc(CN3CCN(c4ccnc5cc(Cl)ccc45)CC3)nn2)c1,88.8%
11,COC(=O)c1cc(-c2ccc(OC)cc2)[nH]c1N/N=C/c1c(Cl)cccc1Cl,9.62% (active)
12,O=C1CC(N2C(=O)/C(=C/C(Cl)=C\c3ccc([N+](=O)[O-])cc3)SC2=S)C(=O)N1c1ccc(Cl)cc1 (stereo not given),3.41% (active)
13,Clc1ccc2c(c1)N(c1ncnc3ccc(-c4cnc5[nH]ncc5c4)cc13)CC2,47.4%
14,O=C1Nc2ccc(Br)cc2/C1=N/c1n[nH]c(=S)s1,97.1%
15,O=C1C(Cl)=C(Oc2ccccc2)C(=O)c2ccccc21,47.6%
16,Cn1cc(-c2csc(-c3ccc(Cl)cc3)n2)c2cccnc21,-62% [100 µM] (active)
17,Brc1ccc2[nH]cc(-c3nonc3-c3c[nH]c4ccccc34)c2c1,60.4%
18,COc1ccc(C2=Nc3c/c(=C\c4c(O)[nH]c5ccc(Cl)cc45)ccc3=N2)cc1,5.99% (active)
19,CC(C)NC1CCC(Nc2ccnc3cc(Cl)ccc23)CC1 (stereo not given),91.7%
20,Cc1cc(=O)[nH]c2c(C#N)cnn12,92.4%
